{"source": "the supplement of paper PMC6555819"}
{"system": "VDR:RXRa (NR concentration 270 nM, RXRa partner concentration 90 nM)", "assay": "PBM binding z-score (relative to random genomic background probes); higher = stronger binding; sequences stand for … in GC…GCGATTGACAGCGTAGAATGAAGG", "description": "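Protein-binding microarray (Agilent 4x180K custom design, double-stranded 60-nt probes: 5' GC cap, 34-nt variable region, 24-nt constant primer region; full probe sequence given). Purified or IVT nuclear receptor:RXRα heterodimers (3:1 NR:RXRα, mostly 270:90 nM) or homodimers were incubated for 1 h in PBS with 2% milk and no ligand, then detected with Alexa488 antibodies. Fluorescence from o1-orientation probes (~5 replicates averaged) was converted to z-scores against 500 random hg19 background probes. Variable regions are seed direct-repeat (DR0–DR5) sites, all their single-nucleotide variants and half-site ablations.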"}
{"sequence": "GCTGCTAGGGCAACTGATGGTCAGCTAAAGCTCG", "PBM binding z-score": -0.881}
{"sequence": "AGTCAAAGTTCAGGGCGAGGTAACGTAAAGCACG", "PBM binding z-score": 3.27}
{"sequence": "TCTACCAGGCCAGAGGGTCACTCAAGAGGTACGG", "PBM binding z-score": 2.1}
{"sequence": "GCGACTGGGGCACAGCAGGTTACCATAAGGTTGG", "PBM binding z-score": -0.208}
{"sequence": "CGGCAAAGTTCAAGGTAACGTAACAGAAAGCAGC", "PBM binding z-score": 3.52}
{"sequence": "AGAATGAGGTTAGACGTAGATCAGGGAAGAAAGT", "PBM binding z-score": 0.639}
{"sequence": "TGAGACAGGTGAAGGTAACTCAGGTACGCAGTCG", "PBM binding z-score": -0.109}
{"sequence": "CGTCCAAGGTCAATGCTAGGTCAGTGGAAGCATT", "PBM binding z-score": 4.77}
{"sequence": "GCTATTCGTTGAAAGGGCAACCGAATGATTCTCG", "PBM binding z-score": 0.306}
{"sequence": "CGTCCAAGGTCAATGCTAGGTCATTGAAAGCATT", "PBM binding z-score": 5.84}
{"sequence": "TGTAAAAGTTCAAAGGTAACGTAAGTATCCACAC", "PBM binding z-score": 4.65}
{"sequence": "TCATATAGGTAAAGGTGAAAGACGAACGATATGA", "PBM binding z-score": 0.914}
{"sequence": "CCTCGGAGGACAGAAGGTCAGAGATGTCCGCTTT", "PBM binding z-score": 1.28}
{"sequence": "GGATCGAGGGCATTCGAGTTGATAGCATGGCGAT", "PBM binding z-score": 3.52}
{"sequence": "ACTAGCAGGCCAAGGTTCACTCAAGATTAGTCCG", "PBM binding z-score": 2.01}
{"sequence": "TCTAGTTGGTCCAAGGTCACACACTCGAAATGCG", "PBM binding z-score": 3.77}
{"sequence": "CGTCCAAGGTCATAGGAAGTCAGTGAAGACAGAT", "PBM binding z-score": 4.21}
{"sequence": "TCTATTAGTTGAATAGGGCAACCGAAACAGCGGA", "PBM binding z-score": 0.6}
{"sequence": "AGAATGAGCTTACCAAAGATCAGGGAAACGCTTG", "PBM binding z-score": -0.591}
{"sequence": "TCTTGTAGATCAGCAGGTCAAGAAAGCTGGCCAA", "PBM binding z-score": 1.17}
{"sequence": "GCTAGTTGGTCAGTAAAAGGTCACACTCCGGTCG", "PBM binding z-score": 3.76}
{"sequence": "TTACCACGGTGAAAGGTCGTTGATGCACGCCTTG", "PBM binding z-score": 1.99}
{"sequence": "CCTCGCAGGCCAGGGTCACTCAAGCATTTCGCTT", "PBM binding z-score": 2.41}
{"sequence": "ATATGTAGGTTATCGGGTCATTCACTTTGCGCAT", "PBM binding z-score": 3.73}
{"sequence": "ATCGAAAGGTTGAAGGTGAGTATACCCACCCGAA", "PBM binding z-score": 0.806}
{"sequence": "CCTATTAGTTGACCATAAGGGCAACCCAAGCTCG", "PBM binding z-score": 0.972}
{"sequence": "ATCGAAAGGTCGACGAAGTGAGTATACACCGTTT", "PBM binding z-score": 2.27}
{"sequence": "ACAGACAGGTGAGTGATGGTAACTCAGCTGGACG", "PBM binding z-score": -0.122}
{"sequence": "CCTTACGGGGCACGAGGTTATAGCACGACGAGCG", "PBM binding z-score": 0.986}
{"sequence": "CCTAGTTGGTGAGGAGGTCACACACCGGATATGA", "PBM binding z-score": 3.46}
{"sequence": "CTCGAAAGGTCGGTTTAGGTGAGTATACGGATAA", "PBM binding z-score": 1.28}
{"sequence": "CGTCCAAGGTCAGCAGGTCAATGAAAGCGACGTG", "PBM binding z-score": 4.68}
{"sequence": "GCTATTAGTTGAACGGGCAACCGAATGATTCTCG", "PBM binding z-score": -0.187}
{"sequence": "TCTGCTAGCTCAACGATGGTCAGCTAATCTGCTA", "PBM binding z-score": -0.662}
{"sequence": "TGAATGAGGTTAGAAGATCAGGGAACGTTGCAAA", "PBM binding z-score": 0.0983}
{"sequence": "ACTTACGGGTCAACGAGGTTATAGCTCGCGTATA", "PBM binding z-score": 7.8}
{"sequence": "TGATATAGGTAAATGCTAGGTGAAAGTCCGATCT", "PBM binding z-score": 0.142}
{"sequence": "GCTAGCAGGCCATTTGGGTCACCCAATGACGGGC", "PBM binding z-score": 1.07}
{"sequence": "CCTATTAGTTGCCCATAAGGGCAACCGAAGCTCG", "PBM binding z-score": 0.653}
{"sequence": "TCAGATAGGTGAAGGTAACTCAGGTACGCAGTCG", "PBM binding z-score": 0.796}
